The list is not random: actives were taken first. Their share in the collection is about 18%.
DT40 TDP1 CPT: growth inhibition of DT40 Tdp1-/-;hTDP1 cells with camptothecin (screen for TDP1 inhibitors); chicken DT40 Tdp1-/-;hTDP1 cells + 20 nM CPT, ATP luminescence, 48 h; Potency, µM (doses to about 46.2 µM), inactives show top-dose activity change, negative = growth inhibition, most hits filed as inhibitors; AID 686979; 12% of 420,000 active; further: potency means the concentration at half of the fitted maximal effect; nearly all actives have a fitted effect of over 55% in size
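Chicken DT40 Tdp1-/- cells stably complemented with human TDP1 were seeded at 400 cells/well in medium containing 20 nM camptothecin, exposed to pin-transferred compounds, and grown at 37 °C for at least 48 hr. Viability was read as ATP luminescence.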
Six1-Eya2 inh: Six1/Eya2 interaction inhibition | 0.56% of 360,000 active | Q15475+O00167 | activity change, % (no concentration beside the values) | AlphaScreen GST-Six1/His-Eya2 binding, biochemical; stronger effect = lower value | AID 651725; in the data active means activity change below about -65%; inconclusive means mostly about -30% to -63%
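Homogeneous AlphaScreen proximity assay pairing GST-Six1 with His-tagged Eya2 (added as 5X mix: 250 nM and 500 nM) in 50 mM Tris pH 8.0, 300 mM NaCl, 1 mM TCEP. Glutathione donor and nickel acceptor beads; 1 h, 37 °C, dark.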
TDP1 inh: inhibitors of human tyrosyl-DNA phosphodiesterase TDP1; Q9NUW8; recombinant TDP1, AlphaScreen DNA substrate cleavage; Potency, µM (doses to about 130 µM), inactives show top-dose activity change, negative = inhibition, usual class: inhibitors; 0.28% of 350,000 active; AID 485290; further: potency means the concentration at half of the fitted maximal effect; nearly all actives have a fitted effect of over 40% in size
Target sequence (Q9NUW8 whole entry, looked up): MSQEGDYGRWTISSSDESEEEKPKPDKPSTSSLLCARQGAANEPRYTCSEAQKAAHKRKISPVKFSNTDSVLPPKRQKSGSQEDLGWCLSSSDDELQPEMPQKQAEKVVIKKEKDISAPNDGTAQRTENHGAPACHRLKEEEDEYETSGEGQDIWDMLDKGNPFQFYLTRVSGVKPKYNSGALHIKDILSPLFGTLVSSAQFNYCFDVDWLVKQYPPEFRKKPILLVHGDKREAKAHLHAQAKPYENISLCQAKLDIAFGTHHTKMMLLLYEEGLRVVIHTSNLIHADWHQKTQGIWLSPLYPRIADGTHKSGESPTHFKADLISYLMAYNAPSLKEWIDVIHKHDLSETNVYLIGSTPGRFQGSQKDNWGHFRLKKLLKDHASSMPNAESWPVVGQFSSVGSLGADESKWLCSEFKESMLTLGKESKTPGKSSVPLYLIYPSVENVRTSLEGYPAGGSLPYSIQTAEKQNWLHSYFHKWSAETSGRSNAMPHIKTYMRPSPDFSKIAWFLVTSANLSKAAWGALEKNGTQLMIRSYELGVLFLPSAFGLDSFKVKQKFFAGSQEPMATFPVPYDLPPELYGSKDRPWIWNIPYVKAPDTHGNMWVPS
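Steps: enzyme plus compound, 15 min RT; add biotin/phosphotyrosine-FITC oligonucleotide (15 nM final), react 5 min; add donor/acceptor beads (10 ug/ml final), 10 min; read AlphaScreen. Tdp1 at 1 nM final.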
IL-1B inflam inh: inflammasome signaling inhibition, IL-1 beta readout; activity change, % at 57.5 µM; 4.7% of 360,000 active; AID 743279; THP-1 LPS/ATP IL-1B secretion, AlphaLISA, 16 h; stronger effect = lower value; in the data active means activity change below about -50%; inconclusive means mostly about -30% to -49%
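THP-1 cells pretreated 1 hr with compounds (up to 57.5 uM final), then stimulated with LPS (250 ng/mL final) plus ATP (1.25 mM final); secreted IL-1B measured by AlphaLISA after 16 hr, decreased signal indicating inhibition.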
DT40 TDP1 no CPT: qHTS for Inhibitors of human tyrosyl-DNA phosphodiesterase 1 (TDP1): qHTS in cells in absence of CPT | Potency, µM (top dose mostly 46.2 µM), for the others: at the top dose activity change, negative = growth inhibition, hits mostly inhibitors | DT40 Tdp1-/- hTDP1 cells, no CPT, ATP luminescence, 48 h | 15% of 420,000 active; further: potency means the concentration at half of the fitted maximal effect; nearly all actives have a fitted effect of over 55% in size
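Camptothecin absent (DMSO only). Human TDP1-complemented DT40 knockout cells, 400 cells/well, 37 °C for minimum 48 hr; ATP measured via CellTiter-Glo, 30 min dark incubation, luminescence.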
CtBP-E1A blk: CtBP/E1A binding inhibition | AlphaScreen GST-E1A/His-CtBP binding, 1536-well; stronger effect = lower value | activity change, % (test concentration not listed) | 0.49% of 340,000 active; in the data active means activity change below about -65%; inconclusive means mostly about -30% to -63%
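AlphaScreen with 125 nM GST-E1A and 125 nM His-CtBP (5X stocks) in Tris pH 8.0, 300 mM NaCl, BSA, Tween 20, TCEP. Compounds preincubated 2 h at 37 deg C, then glutathione donor/nickel acceptor beads added for 1 h at 37 deg C in dark.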
Starred values were filed as active, the others as inactive; ? = inconclusive; nt = no result shown; [ ] = remark or other dose. Unless noted, the call rests on the fitted dose curve; in most records, active means well fitted curve in the direction sought with a large enough effect; inconclusive means small, poorly fitted or top-dose-only effect, or another doubt; inactive means no such curve, though single readings can be large; an effect the other way counts as inactive or inconclusive. On the % scale 0 is the no-effect control and ±100 the full control effect.

SMILES | DT40 TDP1 CPT | Six1-Eya2 inh | TDP1 inh | IL-1B inflam inh | DT40 TDP1 no CPT | CtBP-E1A blk
Cc1ccc(-n2nc3c(=O)n(CCCC(=O)NCc4cccc(F)c4)nc(C)c3c2C)cc1 | ? | -14 | 4% | -3 | 15µM* | nt
CC(=O)Nc1c(-c2ccc(Cl)cc2)c(=O)c2ccccc2n1C | 10% | 59 | nt | 44 | -3% | 11
Cc1ccc(-n2nnc(-c3nsc(NC(=O)c4ccccc4C)n3)c2C)cc1Cl | 5.2µM* | nt | -5% | nt | 6.5µM* | nt
COc1ccc(C(=O)c2ccccc2Cl)cc1OC | 7% | 11 | 3% | -15 | -16% | -9
CCCCc1c(-c2ccccc2OC)ncn1CCc1ccccc1 | 21µM* | -19 | nt | 0 | ? | -1
CSc1cccc(NC(=S)N2CCC(c3ccccc3)C2)c1 (centres undefined) | -17% | -6 | nt | ? | 16µM* | -10
O=C(NNC(=O)c1ccccc1O)c1ccc(S(=O)(=O)Nc2ccccc2)cc1 | ? | ? | 0% | 45 | 16µM* | -2
COc1cccc(NC(=O)c2ccc(NCCCN3CC(C)CC(C)C3)c([N+](=O)[O-])c2)c1 (centres undefined) | 0% | -2 | 2% | -7 | ? | -6
OC1CCN(c2c3c(nc4cc(-c5cccc(F)c5)nn24)CCCC3)CC1 | 16µM* | 1 | -1% | -100* | 21µM* | 3
CC1C/C(=N\NC(=S)NCc2ccccc2)CC(C)(C)C1 (centres undefined) | ? | ? | -8% | 22 | 26µM* | ?
COc1ccccc1C1CCN(C(=O)c2ccc(C(C)(C)C)cc2)CC1 | ? | -3 | nt | -92* | 16µM* | 5
CCC(=O)Nc1nnc(-c2ccco2)o1 | 2% | -18 | -1% | 23 | -12% | -12
Cc1ccc(SCC(=O)OCC(=O)N(CCC#N)c2ccccc2)cc1C | -3% | -4 | -5% | 12 | 2% | 2
NC(=O)COc1ccccc1 | 2% | 2 | nt | -5 | -4% | 2
O=C(c1ccc2c(=O)n3c(nc2c1)CCC3)N1CCN(S(=O)(=O)c2cccc(F)c2)CC1 | ? | -3 | 5% | 23 | -21% | 5
O=C(Nc1ccc([N+](=O)[O-])cc1Cl)c1ccccc1O | 3.2µM* | nt | 1% | nt | 3.2µM* | nt
Cc1ccc(NC(=O)COc2ccccc2)cc1S(=O)(=O)N1CCCCCC1 | ? | -4 | 0%[0.505 µM] | -20 | 29µM* | -16
COc1ccccc1C(=O)NC(CCSC)C(=O)N1CCC(Cc2ccccc2)CC1 (centres undefined) | 15µM* | -12 | 6%[0.505 µM] | -60* | 18µM* | -20
O=S(=O)(c1cccc(C(F)(F)F)c1)N1CCCC1c1cccnc1 (centres undefined) | -3% | 4 | 0% | nt | ? | 7
Cc1ccc(S(=O)(=O)N(C)C)cc1NC(=O)COc1cccc(-n2cnnn2)c1 | -15% | 3 | 1% | -22 | 3% | 0
O=C(NCc1ccco1)C1Cc2c(-c3cccc(F)c3)ccnc2O1 (centres undefined) | 0.82µM* | -8 | nt | 17 | 1.3µM* | -1
Cc1ccc(CNCc2c(C(=O)O)n(Cc3ccc(C)cc3)c3cc(C)ccc23)cc1 | 23µM* | nt | 8% | nt | ? | nt
NC(=O)N/N=C\c1cc(Br)ccc1O | -10% | -18 | 5% | -9 | ? | 0
O=C(COC(=O)COc1ccccc1)Nc1cccc([N+](=O)[O-])c1 | -6% | 6 | 2% | -9 | -12% | 5

Assay outcomes as filed in PubChem.
